Inconclusive results are not listed. Entries that show only a call come without a potency. The source made the active and inactive calls. Calls come from the whole dose curve.

40 compounds from PubChem BioAssay AID720518 (National Center for Advancing Translational Sciences (NCATS), 2013) can be followed below.

This experiment can be described thus: qHTS for Inhibitors of Cell Surface uPA Generation: Wild-type Protective Antigen (WT-PrAg) Counterscreen for Cherry-picked Compounds. Conditions: cells, WT protective antigen toxicity counterscreen; series mostly up to 115 µM. On the technique in general: qHTS replaces the single test concentration by a dilution series.
As for `COCCn1c(SCC(=O)Nc2ccc(F)cc2)nc2ccccc2c1=O`, the Potency result was “inactive”.
For `O=C(C[C@H]1C[C@H](C(=O)N2CCOCC2)[C@@]2(CCC3CCCC3)c3[nH]c4cc(-c5ccco5)ccc4c3CCN2C1=O)NCc1cccc(C(F)(F)F)c1`, the Potency result was “inactive”.
As to `CSCC[C@H](NC(=O)[C@H](Cc1ccccc1)n1c(=O)[nH]c2ccccc2c1=O)C(=O)N1CCC[C@@H]1C(=O)O`, the Potency result is “inactive”.
Consider `Cc1cc(C)n(-c2cc(C(=O)O)cc(C(=O)O)c2)n1`, for which the Potency result is “inactive”.
Consider `O=C(O)CSc1nnc(COc2ccccc2)n1-c1ccccc1`, for which the Potency result is “inactive”.
In the case of `Fc1ccc(N2CCN(c3nc(CN4CCOCC4)nc4scc(-c5ccccc5)c34)CC2)cc1`, the Potency entry is “inactive”.
As for `Cc1ccccc1C(=O)Nc1ccccc1N1CCCCC1`, the Potency entry was “inactive”.
Then `CC(=O)c1ccc2c(c1)c1ccccc1n2CC(C)C`, with “inactive”.
For `C=CCn1c(C)cc(C(=O)COC(=O)/C=C/c2cccc(OC)c2)c1C`, the Potency entry is “inactive”.
For `COc1ccccc1N=Nc1c(C)[nH]n(-c2ccccc2)c1=O`, the Potency result is “inactive”.
As for `COCc1cc(C)nc2sc(C(=O)Nc3nccs3)c(N)c12`, the Potency result was “inactive”.
Then `COc1cc(C2/C(=C(\O)c3ccc4c(c3)CC(C)O4)C(=O)C(=O)N2CC2CCCO2)cc(OC)c1OC` (stereo not given), with “inactive”.
As to `O=C(O)CCCC(=O)NCCCCc1ccccc1`, the Potency entry was “inactive”.
On to `COC(=O)C1=C(c2cccc(OC)c2OC)C[C@@H]2CC[C@H]1N2C(=O)NC1CC1`, for which the Potency entry is “inactive”.
Then `CCCn1nnc(NC(=S)NC(=O)c2ccccc2OC)n1`, with “inactive”.
Turning to `CCCC1=NN(C(=O)Cc2ccc(OC)cc2)C(O)(C(F)(F)F)C1` (stereo not given), the Potency result is “inactive”.
In the case of `CCCS(=O)(=O)c1ccc(COC(=O)Cc2ccc([N+](=O)[O-])cc2)cc1` it was “inactive”; in that of `CCn1c(CNc2ccc(F)cc2)nnc1SCC(=O)Nc1ccccc1OC`, “inactive”.
In the case of `C=C(C)C(=O)O[C@H]1C/C(C)=C\C(=O)/C=C(\C)[C@H](O)[C@@H]2OC(=O)C(=C)[C@@H]21`, the Potency entry was “inactive”.
In the case of `O=C(NNC(=O)C1CC(c2cccs2)=NO1)Nc1ccccc1` (stereo not given) it was “inactive”.
Then `COc1ccc(N2CCN(S(=O)(=O)c3ccc4c(c3)NC(=O)CS4)CC2)cc1`, with “inactive”; and `C[C@H]1CN([C@@H](C)CO)C(=O)c2cc(NS(=O)(=O)c3ccc(Cl)cc3)ccc2O[C@@H]1CN(C)CC1CCCCC1`, with “inactive”; and `Cc1cccc(CNc2ccc(C(CC(N)=O)NC(=O)c3cccc(Br)c3)cc2[N+](=O)[O-])c1` (stereo not given), with “inactive”.
Then `CCc1nccn1CCC(=O)N1CCc2c([nH]c3ccccc23)C1CC(C)C` (stereo not given), with “inactive”.
Consider `Cc1cc(N)n(Cc2ccc(Cl)cc2)n1`, for which the Potency entry was “inactive”.
Take `Cc1ncc(CN2CCCC(C(=O)c3cccc(OC(C)C)c3)C2)s1` (stereo not given): the Potency entry was “inactive”.
In the case of `CCc1ccc(S(=O)(=O)NCCc2cn3cccc(C)c3n2)s1` it was “inactive”; in that of `CCCCN(CC(=O)Nc1cccc(S(=O)(=O)N2CCCC2)c1)Cc1nc2ccccc2c(=O)[nH]1`, “inactive”; in that of `CC[C@]1(C(=O)OC)[C@H]2C(=O)N(C)C(=O)[C@H]2[C@H]2CN(C)C(=NC3CCCCC3)N21`, “inactive”.
Then `O=C(NC1CCCC1)c1nc2c(nnn2Cc2ccccc2Cl)c(=O)[nH]1`, with “inactive”; and `CCCc1nn2c(=O)cc(CSCC(=O)Nc3ccccc3)nc2s1`, with “inactive”; and `Cc1cc(C)cc(S(=O)(=O)c2cn(C)c3cc(N4CCN(C)CC4)c(F)cc3c2=O)c1`, with “inactive”.
In the case of `CCCCNc1c(-c2ccc(-c3cccc(Cl)c3)cc2)nc2ccccn12` it was “inactive”.
On to `CCOC(=O)C1(CC2CCCCO2)CCN(Cc2nccn2-c2cccc(C)c2)CC1` (stereo not given), for which the Potency entry is “inactive”.
In the case of `CCOc1cc(C(=S)N2CCOCC2)ccc1OC(=O)c1cccc(C)c1` it was “inactive”; in that of `COc1ccc(C2C(C(=O)c3ccc(C)o3)=C(O)C(=O)N2CC2CCCO2)cc1OC` (stereo not given), “inactive”; in that of `CCc1ccccc1NC(=O)CN(C)C(=O)CSc1nnc(Nc2cccc(C)c2C)s1`, “inactive”.
In the case of `COc1ccc(CNC(=O)C2(CC3CC(c4ccccc4)=NO3)CCNCC2)cc1` (stereo not given) it was “inactive”; in that of `COc1cc(/C=N/NC(=O)c2cc(-c3ccco3)nc3ccccc23)cc(OC)c1O`, “inactive”.
Then `Cc1ccc(-n2c(O)c(C=NCCN3CCNCC3)c(=O)[nH]c2=S)cc1`, with “inactive”.
